According to PubChem BioAssay AID1523 (The Scripps Research Institute Molecular Screening Center, 2009):
The list shows a part of the results. Values without a mark were called inactive. Cut-off read from the data, not from the text of the source: active = activation above about 12%; inactive = the rest.

Molecular target: Sphingosine 1-phosphate receptor 4 (Homo sapiens) (UniProt O95977)
Assay: S1P4 receptor agonists, retest, confirmation, cell-based, high throughput (AID 1523);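 note: 0% = vehicle and 100% = full reference agonist response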
Conditions: S1P4 agonist cell-based reporter assay; at 4.98 µM; hits give high values

Chain of Sphingosine 1-phosphate receptor 4 (Homo sapiens) (O95977 whole entry, looked up): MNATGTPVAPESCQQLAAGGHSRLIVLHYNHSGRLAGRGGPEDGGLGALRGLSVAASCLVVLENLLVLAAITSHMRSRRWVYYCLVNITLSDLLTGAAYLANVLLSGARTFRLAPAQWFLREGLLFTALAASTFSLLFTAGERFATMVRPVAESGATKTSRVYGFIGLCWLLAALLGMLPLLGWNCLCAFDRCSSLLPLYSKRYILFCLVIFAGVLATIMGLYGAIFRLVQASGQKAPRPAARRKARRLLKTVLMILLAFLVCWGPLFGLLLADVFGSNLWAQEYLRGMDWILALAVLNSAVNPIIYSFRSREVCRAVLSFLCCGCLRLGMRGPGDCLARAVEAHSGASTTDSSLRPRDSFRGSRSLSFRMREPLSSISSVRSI

With `CC(C)N(CC#CCC1(O)c2ccccc2-c2ccccc21)C(C)C` the activation was -2.04%.
